Data taken from paper PMC4336329 (PLoS ONE, 2015).
Out of some 310,000 compounds screened, about 14,000 (4.5%) showed an effect of 50% or more. Effects have a minus sign here. This is one part of a sample in which strong results are shown more often than they occur.

Each molecule was assayed against human ether-à-go-go-related gene (hERG) potassium channel (human, UniProt Q12809) (assay: primary screen, population patch clamp on CHO cells stably expressing hERG; higher = less effect of the substance).
Sequence of human ether-à-go-go-related gene (hERG) potassium channel (Q12809 whole entry, looked up): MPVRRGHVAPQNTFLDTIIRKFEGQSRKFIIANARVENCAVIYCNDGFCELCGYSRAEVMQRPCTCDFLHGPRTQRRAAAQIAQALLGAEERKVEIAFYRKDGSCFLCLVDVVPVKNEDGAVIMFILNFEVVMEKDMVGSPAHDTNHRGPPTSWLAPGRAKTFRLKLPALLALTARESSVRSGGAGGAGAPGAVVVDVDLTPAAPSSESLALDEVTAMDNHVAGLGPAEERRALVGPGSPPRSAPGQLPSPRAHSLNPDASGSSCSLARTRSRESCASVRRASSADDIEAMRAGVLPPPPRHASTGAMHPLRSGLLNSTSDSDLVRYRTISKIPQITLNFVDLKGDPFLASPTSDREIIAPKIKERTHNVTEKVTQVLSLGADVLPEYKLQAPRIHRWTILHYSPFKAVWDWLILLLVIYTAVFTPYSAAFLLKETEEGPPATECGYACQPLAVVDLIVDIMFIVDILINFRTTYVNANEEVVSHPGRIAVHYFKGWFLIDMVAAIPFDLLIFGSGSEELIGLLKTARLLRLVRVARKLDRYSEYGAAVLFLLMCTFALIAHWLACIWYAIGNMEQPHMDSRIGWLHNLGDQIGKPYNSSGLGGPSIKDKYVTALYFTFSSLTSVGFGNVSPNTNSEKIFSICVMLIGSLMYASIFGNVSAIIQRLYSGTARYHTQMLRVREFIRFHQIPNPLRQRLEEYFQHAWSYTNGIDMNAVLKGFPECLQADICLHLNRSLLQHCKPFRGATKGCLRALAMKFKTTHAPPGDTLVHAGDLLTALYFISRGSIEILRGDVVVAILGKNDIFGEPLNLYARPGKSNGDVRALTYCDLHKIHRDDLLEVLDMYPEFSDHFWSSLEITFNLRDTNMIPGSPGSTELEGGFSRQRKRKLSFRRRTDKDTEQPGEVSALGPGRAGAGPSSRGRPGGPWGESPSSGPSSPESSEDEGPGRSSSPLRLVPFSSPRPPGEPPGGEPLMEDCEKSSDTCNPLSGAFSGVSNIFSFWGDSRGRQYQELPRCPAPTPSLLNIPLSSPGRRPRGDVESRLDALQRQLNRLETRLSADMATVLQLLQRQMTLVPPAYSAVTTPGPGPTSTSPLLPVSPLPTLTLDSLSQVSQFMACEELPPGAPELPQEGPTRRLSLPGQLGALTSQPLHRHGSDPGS
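Note: peak tail current of the secondary pulse compared with the same well before compound.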

Compound	hERG current change (%, negative = inhibition) at 10uM [%]
COc1ccccc1CN1C[C@@H]2C[C@@H](c3ccccc3C)N3CCC[C@@]23C1=O	17.4
O=C(NCCCCO)c1ccc2c3c(cccc13)CC2	7.52
CNc1c([N+](=O)[O-])cnn1-c1cccc(Cl)n1	14.4
CCOC(=O)C1=C(C)NC(=O)CC1c1ccccc1OC (stereo not shown)	7.62
CCN(CC)S(=O)(=O)c1ccc(Cl)c(NC(=O)COc2ccc3c(C)cc(=O)oc3c2)c1	7.69
COc1ccc(S(=O)(=O)N2CCCCCC2)cc1C(=O)NCCc1ccccc1	-65.5
CC(C#N)Sc1nnc(-c2ccccc2F)n1C1CC1 (stereo not shown)	18.2
Cc1cc(C)nc(-n2nc(C)c3c(C(F)F)cc(C)nc32)n1	15.3
Cc1nn(-c2ccccc2)c(C)c1NC(=O)COC(=O)C1CC(=O)N(CCc2ccccc2)C1 (stereo not shown)	9.52
CCCCCn1c(CN2CCN(Cc3ccccc3)CC2)nc2c1c(=O)[nH]c(=O)n2C	-72.3
NC(=O)CCCn1c(C(=O)c2cc(Cl)c(N)c(Cl)c2)c2ccc(C(F)(F)F)cc2[n+]1[O-]	-41.1
CC(=O)c1cccc(Nc2nc(-c3ccccc3)nc3ccccc23)c1.Cl	26.9
O=C(CN1CCN(S(=O)(=O)c2ccc(Br)cc2)CC1)N/N=C/c1cccnc1	-31.6
CCC(=O)NC(c1cccs1)c1cc([N+](=O)[O-])c2cccnc2c1O (stereo not shown)	15
CC(C)=CCCC(C)CN1CCC(N2CCC(C(=O)N3CCCC3)CC2)CC1 (stereo not shown)	-74.8
Cc1ccc(C(=O)Nc2ccc(SC(F)F)cc2)s1	24.4
O=C(OCC(=O)N1CCN(C(=O)c2ccco2)CC1)c1ccccc1O	-18.2
CCCn1c(SCC(=O)Nc2cccc(C(=O)OC)c2)nnc1-c1cccnc1	-42
COc1cccc(CNC(=O)COC(=O)c2cc([N+](=O)[O-])ccc2N2CCCC2)c1	-56.9
COc1cc([C@@H]2c3cc4c(cc3[C@@H](O)[C@H]3COC(=O)[C@H]23)OCO4)cc(OC)c1O[Si](C)(C)C(C)(C)C	17.8
O=C(NCCn1ccc2ccccc21)c1cccc([N+](=O)[O-])c1	-16.9
Brc1ccc(C=Nc2ccc3c(c2)OCCOCCOCCO3)s1	-66.2
CCCCC(CC)C(=O)Nc1cc(C(=O)NCCC)ccc1N1CCC2(CC1)CC(c1ccccc1)=NO2 (stereo not shown)	-64.6

Compound	hERG current change (%, negative = inhibition) at 10uM [%]
CC(NCc1ccc(S(N)(=O)=O)cc1)C(=O)Nc1ccc([N+](=O)[O-])cc1Cl (stereo not shown)	-50.5
COc1ccc(CCN2C(=O)CC(N3CCN(S(=O)(=O)c4ccccc4)CC3)C2=O)cc1OC (stereo not shown)	-5.73
COc1ccc(OCCOC(=O)c2ccc(F)c(S(=O)(=O)N3CCOCC3)c2)cc1	-13.8
O=C(NCC(c1cccs1)N1CCc2ccccc21)c1ccccc1 (stereo not shown)	15.3
COc1cccc(/C=C2\SC(=O)N(CC(=O)NCCCn3ccnc3)C2=O)c1	-31.6
O=C(O)CCCCn1c(SCc2cc(=O)n3cc(Cl)ccc3n2)nc2ccsc2c1=O	2.87
CC(C)(C)c1ccc(C(=O)NNC(=O)C(=O)N2CCCCC2)cc1	14.3
Cc1[nH]c2c(Cl)cccc2c(=O)c1CN1CCCC1	-10.6
Cc1nn(-c2ccccc2)c(C)c1-c1nnc(C(F)(F)F)o1	2.32
COc1ccc(C(=O)N2CCCC(Nc3ccc(C)c(C)c3)C2)c(OC)n1 (stereo not shown)	-17.7
O=C(c1cccnc1)N1CCN(S(=O)(=O)c2ccc3ccccc3c2)CC1	-34.9
OC(CNC1Cc2ccccc2C1)COc1ccc(F)cc1 (stereo not shown)	-49.1
CC(C)c1ccc(OCCCCCN2CCOCC2)cc1.O=C(O)C(=O)O	-24.9
Cc1ccc(-n2ncc3c2CC(C)(C)CC3NC(=O)c2ccccn2)cc1 (stereo not shown)	-73.7
O=C(O)/C=C\C(=O)O.c1ccc(C(OCCN2CCN(c3ncccn3)CC2)c2ccccc2)cc1	-65.9
Cc1cccc(-n2cnc3c(c2=O)c2nc4ccccc4nc2n3Cc2ccco2)c1	-63.7
CCOC(=O)C1CCCN(C(=O)c2cc(-c3ccncc3)nc3ccccc23)C1 (stereo not shown)	-32.4
CCCCOC1CC(c2ccc(OCc3ccc(OC)cc3)c(OC)c2)N(C)O1 (stereo not shown)	3.47
O=C1N(Cc2cccc(Cl)c2)C[C@@H]2C[C@@H](c3cccn3-c3ccccn3)N3CCC[C@@]123	-73.5
O=C(N/N=C\c1ccc[nH]1)c1cncc(Br)c1	3.82
CC(C)=CCCC(C)CN1CCC(N2CCC(C(=O)N3CCOCC3)CC2)CC1 (stereo not shown)	-60.4
CC(C(=O)NCc1ccc2c(c1)OCO2)c1ccc([N+](=O)[O-])cc1 (stereo not shown)	-13.6
NS(=O)(=O)c1cc2c(cc1Cl)NCNS2(=O)=O	-12.3
